Screening data (PubChem BioAssay)
RE007 growth inh: less growth of the S. pombe RE007 Vpr strain; S. pombe RE007 Vpr strain, BacTiter-Glo ATP luminescence, 24 h; Potency, µM (doses to about 92.2 µM), for inactives: top-dose activity change, negative = less growth, most hits filed as inhibitors; actives 0.21% (n = 360,000); active = well fitted falling curve with a large enough effect; inconclusive = small, poorly fitted or top-dose-only effect; inactive = no such curve, though single readings can be large or run the other way; note: potency is the fitted concentration of half-maximal effect; % is set by controls: 0 for no effect and ±100 for the full control effect; nearly all actives have a fitted effect of over 50% in size
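Fission yeast RE007 carrying one integrated HIV-1 vpr copy, seeded at OD 0.01 in PMG+AL medium with 23 nL pinned compound. Grown 24 h at 30 degrees; viability read by BacTiter-Glo luminescence after 5 min.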
CHX counter: counter-screen hit for Shiga toxin inhibitors, cycloheximide; cell reporter, cycloheximide protein synthesis inhibition counterscreen; max response, %; actives 12% (n = 300,000); in the data active = max response mostly above about 13%, no sharp cut-off; inactive = mostly below about 14%; note: read at 38.3 µM for the half of the compounds with a filed dose; 0% is about no effect
LmPK inh: blocks Leishmania mexicana pyruvate kinase activity | actives 0.37% (n = 290,000) | Potency, µM (titrated, usually from 57.5 µM), inactives show top-dose activity change, negative = inhibition, hits mostly inhibitors | purified LmPK, Kinase-Glo ATP luminescence, 1 h | AID 1721 | Q27686; note: potency is the fitted concentration of half-maximal effect; % is set by controls: 0 for no effect and ±100 for the full control effect
Target sequence (Q27686 whole entry, looked up): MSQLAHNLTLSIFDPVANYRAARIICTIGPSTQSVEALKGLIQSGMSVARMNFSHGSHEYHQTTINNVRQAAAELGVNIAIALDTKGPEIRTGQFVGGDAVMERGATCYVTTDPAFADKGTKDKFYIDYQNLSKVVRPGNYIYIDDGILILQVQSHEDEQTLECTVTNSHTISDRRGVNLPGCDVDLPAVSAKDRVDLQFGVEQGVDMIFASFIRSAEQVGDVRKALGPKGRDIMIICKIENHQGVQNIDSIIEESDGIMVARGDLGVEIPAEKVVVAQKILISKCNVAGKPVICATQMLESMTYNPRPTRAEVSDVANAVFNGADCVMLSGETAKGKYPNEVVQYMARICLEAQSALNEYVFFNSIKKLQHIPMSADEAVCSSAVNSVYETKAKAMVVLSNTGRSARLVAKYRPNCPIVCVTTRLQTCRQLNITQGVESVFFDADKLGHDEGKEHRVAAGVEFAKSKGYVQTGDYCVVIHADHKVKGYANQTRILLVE
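Purified LmPK (0.1 nM) with 0.5 mM PEP and 0.1 mM ADP in imidazole buffer pH 7.2 with MgCl2/KCl, 1 h at room temperature. ATP formed was read by luciferase luminescence and normalized to no-enzyme and uninhibited controls.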
FBPA Giardia inh: Giardia lamblia aldolase inhibition; purified Giardia FBPA; Potency, µM (top dose mostly 59.6 µM), for inactives: at the highest dose activity, negative = inhibition, usual class: inhibitors; actives 0.71% (n = 290,000); note: potency is the fitted concentration of half-maximal effect; % is set by controls: 0 for no effect and ±100 for the full control effect; nearly all actives have a fitted effect of over 55% in size
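40 nM FBPA preincubated 10 min at RT with compound (up to 57.5 uM final), then substrate plus GAPDH/TPI/NAD/arsenate coupling and diaphorase/resazurin added. Fluorescence read after 20 min at RT, 525/598 nm.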
Tb PYK inh: inhibitors of Trypanosoma brucei pyruvate kinase | actives 0.12% (n = 410,000) | Q57TT1 | TbPYK enzyme, Kinase-Glo Plus ATP luminescence, 45 min | Potency, µM (doses to about 76.8 µM), for inactives: at the top dose activity, negative = inhibition, hits mostly inhibitors | AID 624173; note: potency is the fitted concentration of half-maximal effect; % is set by controls: 0 for no effect and ±100 for the full control effect; nearly all actives have a fitted effect of over 50% in size
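Readout: single end-point luminescence (Kinase-Glo Plus, 10 min). Reaction conditions were TbPYK/substrate plus 130 uM ADP, 45 min at RT, pH 7.2 TEA buffer. No-enzyme wells served as controls, and data were normalized before concentration-response fitting.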
Shiga inhibitor: blocks Shiga toxin action in Vero cells | Vero cells, Shiga toxin protein synthesis inhibition reporter | inhibition, % at 38.7 µM | actives 9.2% (n = 290,000); in the data active = inhibition mostly above about 28%, no sharp cut-off; inactive = mostly below about 43%; note: 0% is about no effect
Active calls of the source: *; ? = inconclusive; nt = no result given; + = active, no number; [ ] = another dose, or the depositor's remark. The entries come from a sample that favours hits as a whole. Unless noted, calls come from the whole dose curve; as a rule, active = well fitted curve in the direction sought with a large enough effect; inconclusive = small, poorly fitted or top-dose-only effect, or another doubt; inactive = no such curve, though single readings can be large; an effect the other way counts as inactive or inconclusive.

SMILES | RE007 growth inh | CHX counter | LmPK inh | FBPA Giardia inh | Tb PYK inh | Shiga inhibitor
CCN(CC)S(=O)(=O)c1ccc(Cl)c(C(=O)Oc2cccc(-c3cnc4ccccc4n3)c2)c1 | 17% | 31* | 1% | -4% | -1% | 81*
N#Cc1ccccc1Cn1c(=O)n(CCCC(=O)NCc2ccc3c(c2)OCO3)c(=O)c2sccc21 | nt | nt | nt | nt | 2% | nt
Cc1ccc2nc(NC(=S)NC(=O)c3ccc(OC(C)C)cc3)sc2c1 | -5% | 1 | 13µM* | -16% | 3% | -6
C=CCn1c(C)cc(C(=O)COC(=O)c2ccc(N)c([N+](=O)[O-])c2)c1C | -1% | 55* | 0% | -3% | -4% | 58*
COc1ccc(C2c3c(oc4ccc(F)cc4c3=O)C(=O)N2Cc2ccc3c(c2)OCO3)cc1 (centres undefined) | nt | nt | nt | nt | -2% | nt
COc1ccc(CCNC(=O)Cc2c(C)c3c(cc(C)c4c(C)coc43)oc2=O)cc1 | nt | nt | nt | nt | -4% | nt
Cc1c(C(=O)O)cccc1-c1ccc(/C=N/n2cnnc2)o1 | 10% | 28* | 0% | 1% | -12% | 38
Cc1ccc(CC(=O)Nc2c(C(=O)N3CCN(c4ccccc4F)CC3)oc3ccccc23)cc1 | nt | nt | nt | nt | 0% | nt
Cn1nnnc1SCCCNCc1ccc(-c2ccc(F)c(Cl)c2)o1 | nt | nt | nt | nt | -8% | nt
CCOC(=O)c1sc(-c2ccccc2)nc1C | -6% | 34* | -5% | 1% | 3% | 30
COc1ccc(NC(=O)c2ccc3oc(=O)c(S(=O)(=O)c4ccc(C)cc4)cc3c2)cc1OC | nt | nt | nt | nt | 2% | nt
O=C(Nc1cccnc1)c1ccc(COc2ccccc2Br)o1 | 8% | -2 | 2% | 1% | -4% | 16
Nc1ccc(-c2cc(N)n(-c3ccccc3)n2)cc1 | -15% | 8 | -21% | -29% | 2% | 10
COc1cccc2sc3ccc(C#CC4(O)CCCCC4)cc3c(=O)c12 | 0% | 39* | 1% | -21% | -3% | 43*
Cc1ccc(-c2cc(-c3ccc(C)cc3O)[nH]n2)cc1 | 7% | 41* | 2% | 8% | -3% | 51*
O=C(Nc1ccncc1)c1ccccc1F | -11% | 24 | -9% | 9% | -2% | -8
CN1CCN(c2ccc(NC(=O)c3ccc4ccccc4c3)cc2)CC1 | -7% | 31* | 5% | 5% | -8% | 85*
N#Cc1c(N)n(-c2ccccc2)c(=O)c2cc([N+](=O)[O-])ccc12 | 5% | -2 | 1% | 0% | 3% | 11
O=C(O)c1cnn(-c2nc(-c3ccc(Cl)c(Cl)c3)cs2)c1C(F)(F)F | ? | 19* | 0% | 16% | -7% | 35
CCOc1ccc(CCNC(=O)CCn2c(=O)c3cccn3c3cccnc32)cc1 | nt | nt | nt | nt | -2% | nt
CC(=O)c1ccc(NC(=O)Nc2ccccc2)cc1 | 7% | 38* | -9% | 3% | -2% | 79*
CCN1C(=O)[C@H]2[C@H]3[C@H](O)[C@H](O)C/C(=N/OCC(C)C)[C@@H]3CC[C@@H]2C1=O | nt | nt | nt | -2%[12.9 µM] | nt | nt
Cc1ccsc1/C=N/NC(=O)c1ccncc1 | 13% | 8 | -2% | -3% | 0% | 21
Cc1cccc(-n2ncc3c(NCCCn4ccnc4)ncnc32)c1 | 15% | 62* | 2% | -4% | -1% | 74*
CCCOc1cccc(-c2cc(C(=O)N/N=C/c3ccccn3)c3ccccc3n2)c1 | 17% | 21* | -10% | nt | 1% | 42*
SMILES | RE007 growth inh | CHX counter | LmPK inh | FBPA Giardia inh | Tb PYK inh | Shiga inhibitor
CCCCC/C=C\C/C=C\C/C=C\C/C=C\CCCC(=O)O[C@H](COCCCCCCCCCCCCCCCC)COP(=O)([O-])OCC[N+](C)(C)C | nt | nt | nt | -15% | nt | nt
CC(/C=C/c1ccccc1)=N\NC(=O)CNC(=O)c1ccccc1Cl | 18% | 10* | -3% | 4% | -6% | -12
c1ccc(-n2nnc3ccccc32)nc1 | -1% | 26* | -16% | 4% | -4% | 67*
CC(C)c1ccc2oc(-c3ccc(N)cc3)nc2c1 | 40µM* | 42* | -14% | -5% | -3% | 117*
O=[N+]([O-])c1ccc(Sc2nc3ccccc3o2)c([N+](=O)[O-])c1 | ? | 10 | 5% | -18% | -2% | 55*
O=[N+]([O-])c1cccnc1SCc1c(F)cccc1Cl | 2% | 1 | 9% | 6% | -15% | -6
CCC(C)NC(=O)CN1C(=O)c2cccnc2Oc2ccc(C)cc21 (centres undefined) | nt | nt | nt | nt | -4% | nt
CCn1cc(/C=C(\NC(=O)c2ccccc2Cl)C(=O)NCCCn2ccnc2)c2ccccc21 | nt | nt | nt | nt | 2% | nt
CCc1sc(C(=O)Nc2cccnc2)cc1Br | -29% | 30* | -5% | nt | -4% | 47*
CCOc1ccc(/C=C2\CCC(C3CCCC3)C2=O)cc1 (centres undefined) | -2% | 22* | -10% | 1% | -9% | 21
O=[N+]([O-])c1cc(S(=O)(=O)N2CCCC2)ccc1OCc1ccccc1 | -10% | 28* | -1% | 12% | -21% | 17
O=C(O)c1ccc(N2N=C(c3ccccc3)CC2c2ccccc2)cc1 (centres undefined) | 13% | 14* | -1% | 2% | -3% | 57*
CCOc1ccc(C(=O)OC2CC3CCC(C2)N3C)cc1 (centres undefined) | -4% | 22* | 4% | -7% | 2% | 27
COc1ccc(C(=O)N2CCC3(CCCN(CC(C)C)C3)CC2)cc1 | nt | nt | nt | 0% | 13% | nt
CCc1ccc(NC(=O)C(=O)NCCc2csc(-c3ccc(C(F)(F)F)cc3)n2)cc1 | nt | nt | nt | nt | 0% | nt
CCC(NC(=O)Cc1c(C)c2cc3c(cc2oc1=O)OC(C)(C)CC3)C(=O)O (centres undefined) | 5% | 21* | 4% | 8% | -1% | 23
COc1ccc(-c2nnc(SCC(=O)NC(=O)NCc3ccccc3)o2)cc1 | 1% | -3 | 3% | 1% | 4% | -5
Cc1csc(NC(=O)c2ccc(C)o2)n1 | -18% | 59* | -28% | 0% | -3% | +
O=C(Nc1ccccc1)N1CCC2(CC1)CCN(C(=O)c1cnccn1)CC2 | nt | nt | nt | -1% | 3% | nt
O=C(CSc1n[nH]c(=O)[nH]c1=O)Nc1ccc2c(c1)C(=O)c1ccccc1C2=O | 6% | 27* | -5% | -19% | -31% | 68*
CC1=C(C)CC(C(=O)Nc2ccc3c(c2)OCO3)C(C(=O)O)C1 (centres undefined) | -2% | 28* | 5% | 0% | -23% | 41*
CC(C)(Cl)[N+](=O)[O-] | -2% | nt | nt | nt | -5% | nt
COc1ccccc1OCC(=O)NCCS(=O)(=O)N1CCN(c2ccccc2OC)CC1 | nt | nt | nt | nt | -7% | nt
Fc1ccc(N=Cc2ccc[nH]2)cc1 | -2% | -3 | 2% | -2% | 1% | -21
